Each structure is given as a SMILES string. About 8,600 (12%) of roughly 69,000 compounds showed an effect of 50% or more. This excerpt belongs to a sample that is enriched for strong results.

The assay deals with Plasmodium berghei. Put plainly: Screen against P. berghei liver stage (PbLuc), transformed with Luciferase, at 10uM. The assay is classed as functional, HepG2. Conditions: tested at 10 uM.
Turning to `CCC(O)CN1CCN(C(=O)Cc2ccccc2Cl)CC1` (centres undefined), the INHIBITION came to 18.625%.

Take `COc1ccc(CN2CC(O)CN(C(=O)c3ccccc3)CC2=O)cc1` (centres undefined): the INHIBITION amounted to 23%.

On to `CN(C)S(=O)(=O)CCCN1CCCC1c1noc(C2CC2)n1` (centres undefined), for which the INHIBITION came out at -15.5%.

On to `CSCC(=O)NC1(c2cccc(Cl)c2)CC1`, for which the INHIBITION is given as 8.41%.

On to `Cc1ccc2c(n1)N(CCN(C)C)CCN(C(=O)c1ccoc1)C2`, for which the INHIBITION is 48.6%.

Consider `O=C(C1CCC2(CCN(c3nncs3)CC2)C1)N1CCCC1` (centres undefined), for which the INHIBITION is reported as -16.9%.

Take `COc1ccc(-c2noc(CN3CCCC3Cn3cccn3)n2)cc1` (centres undefined): the INHIBITION is recorded as 29.7%.

`CCC[C@H]1CN(c2nccc(OC)n2)C[C@@H]1NS(=O)(=O)N(C)C`: the INHIBITION is given as 56.6%.

In the case of `Cc1nc(C)c(C(=O)N2CCc3nc4sc(C)cc4c(=O)n3CC2)o1`, the INHIBITION is -12.9%.

Regarding `Cc1cnn(CC(C)Nc2nc(C)cc(N(C)C)n2)c1` (centres undefined), the INHIBITION amounted to 15.6%.

Consider `CC(C)c1nccc(CN(C)Cc2cnn(-c3ccccc3)c2)n1`, for which the INHIBITION is 51.7%.

For the molecule `O=C(CCCn1cncn1)NC1(c2cccc(Br)c2)CC1`, the INHIBITION is 27.5%.

As to `Cc1nc(CN2CCN(C(C)c3nc(C4CC4)no3)CC2)no1` (centres undefined), the INHIBITION turned out to be -21.9%.

Consider `CN1C(=O)CC2(CCN(S(=O)(=O)N(C)C)CC2)c2ccccc21`, for which the INHIBITION is 27.5%.

In the case of `Cc1cc(OCc2ccc(C(=O)O)s2)ccc1Cl`, the INHIBITION is reported as -61.9%.

`CN1CCCCC1CC(=O)Nc1ccc2ncn(C)c2c1` (centres undefined): the INHIBITION is reported as 9.41%.

As for `c1ccc(-c2cnc3n2CCNC32CCNCC2)cc1`, the INHIBITION was -30.1%.

`Cn1cc(-c2cnc(N3CCOCC3)nc2)cc1C(=O)NCCO`: the INHIBITION is on record as 35.8%.

Turning to `CC(C)CNC(=O)c1nnsc1-c1ccccc1`, the INHIBITION is 2.69%.

Take `COc1ccc(CNc2nc(C3CC3)nc3c(C)nn(C)c23)cc1`: the INHIBITION was -26.1%.

As to `CCOCCCn1c(NC(=O)c2cnn(C)c2)nc2ccccc21`, the INHIBITION was -4.73%.

As to `Cc1nn(CCNC(=O)c2cc(C3CC3)[nH]n2)c(C)c1Cl`, the INHIBITION stood at -28%.

Consider `CCNC(=O)NC(c1ccc(C)cc1)c1cccc(S(C)(=O)=O)c1` (centres undefined), for which the INHIBITION is given as 31.7%.

Take `Cc1c(NCC(C)(C)C)cccc1C(=O)NCc1ncnn1C`: the INHIBITION is reported as -30.1%.

Regarding `CC(C)CCC1=NC2(CCN(C(=O)N3CCN(C)CC3)CC2)C(=O)N1`, the INHIBITION came out at -23.5%.

For the molecule `CN1CC2(CCN(C(=O)C3CCC3)CC2)COc2ccccc2S1(=O)=O`, the INHIBITION was determined as 20.4%.

`COc1cc(N2CCCC(c3ncc[nH]3)C2)ncn1` (centres undefined): the INHIBITION was determined as 28.4%.

As for `O=C(C1CCC2(CCN(Cc3cccnc3)CC2)CO1)N1CCCC1` (centres undefined), the INHIBITION amounted to 62%.

Turning to `O=C(CCCn1cncn1)NC1(c2ccc(Cl)cc2)CCC1`, the INHIBITION was 61.3%.

With `C[C@H]1CCCCN1CCCNc1nccc(-c2c[nH][nH]c2=O)n1`, the INHIBITION amounted to 23.4%.

Turning to `Cn1nc(C2CCCN(Cc3ccc(F)cc3)C2)c2nccnc21` (centres undefined), the INHIBITION is 43.6%.

As to `Cc1cccc(CCC(=O)Nc2ccnn2C2CCS(=O)(=O)C2)c1` (centres undefined), the INHIBITION was 37.1%.

For `O=C(NC1CC1)C1[C@H]2CN(Cc3ccc(-c4cc[nH]n4)s3)C[C@@H]12` (some centres undefined), the INHIBITION stood at 33.3%.

Turning to `Nc1nccnc1CC1CCCN(Cc2ccnc3ccccc23)C1` (centres undefined), the INHIBITION amounted to 78.7%.

As to `O=C(O)c1ccccc1-c1ccc(CN2CCCC(O)C2)cc1` (centres undefined), the INHIBITION was determined as 48.6%.

With `Cn1cccc1C(=O)NCc1cnc2n1CCN(CC1CC1)C2`, the INHIBITION stood at -13%.

For `O=C(NCCc1cccc(F)c1)c1nc2c(s1)CCCN2C(=O)C1CC1`, the INHIBITION is recorded as 52.1%.

Consider `Cc1nc(CN(C)c2nc3c(cnn3C(C)(C)C)c(=O)[nH]2)cs1`, for which the INHIBITION is 36.2%.

Turning to `Cc1ccc(C(=O)N2C[C@H]3CCC[C@@]3(COc3ccccn3)C2)nc1`, the INHIBITION is -10.2%.

As to `Cc1nccn1-c1cccc(C2CCCN(C3CCCC3)C2)n1` (centres undefined), the INHIBITION is 36.7%.

With `Cc1cc(C)c(CNC(=O)CCC2CCCO2)c(=O)[nH]1` (centres undefined), the INHIBITION was 11.45%.

As for `CC(O)CN1CCN(C(=O)c2cc3ccccc3[nH]c2=O)CC1` (centres undefined), the INHIBITION stood at 16.6%.

Consider `CCOCC(=O)N1Cc2nccn2CC(CN2CCCC2)C1` (centres undefined), for which the INHIBITION was 34.6%.

Regarding `Cc1nc(COC[C@H]2CCC[C@@]23CN(C(C)C)CCO3)cs1`, the INHIBITION worked out at 12.4%.

`FC(F)(F)c1cc(C2CCCN(c3ncccn3)C2)n2ccnc2n1` (centres undefined): the INHIBITION came out at 7.43%.

`CCOc1ccc(N2CCCN=C2NC(=O)c2cccc(C)c2)cc1`: the INHIBITION amounted to 54%.

For the molecule `CSCCCNc1ncnc2cccc(F)c12`, the INHIBITION worked out at 56.7%.

For `O=C(c1ccc2ccccc2n1)N1CCC2(CCN2c2ncccn2)C1` (centres undefined), the INHIBITION turned out to be -47%.

Take `COC(=O)N1CCC2(CC1)N=C(CCC(C)C)NC2=O`: the INHIBITION came to 76.7%.

As for `Cc1cccnc1NC(=O)C1CCCN1Cc1ccccc1` (centres undefined), the INHIBITION was -10.4%.

On to `Cc1cccc(COC[C@]23COC[C@H]2CN(c2ncccn2)C3)n1`, for which the INHIBITION was 38.1%.

Consider `Cc1ccc(C(=O)NC2CCN(C(=O)Nc3ccccn3)CC2)o1`, for which the INHIBITION worked out at -1.58%.

For the molecule `CCc1nc(CN2CCCC(N(C)Cc3cnc(C)cn3)C2)no1` (centres undefined), the INHIBITION is given as 24.3%.

On to `CN(C)S(=O)(=O)N1C[C@H]2CC[C@@H](C1)N(Cc1ccc3nsnc3c1)C2`, for which the INHIBITION was determined as 45.1%.

The record behind these values is ChEMBL document CHEMBL4513216, “Probing the Open Global Health Chemical Diversity Library for Multistage-Active Starting Points for Next-Generation Antimalarials” (ACS Infect Dis, 2020).
